Measured values taken from PubChem BioAssay (NCI).
The panel holds about 83,000 compounds, 20% with a hit somewhere; the sample as a whole holds those more often.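 Treatment: one concentration, 48 hours, 96-well format. Scoring: percent growth, with anything below 10 considered active.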 Values without a mark were called inactive. The source made the active and inactive calls.

Key:
Experiment in all cases: NCI-60 one-dose screen, 48 h (100 = growth as untreated, 0 = no growth, -100 = all killed)
Conditions in all cases: 10 µM unless noted
[1] = tested on: SK-MEL-2 melanoma
[2] = tested on: EKVX NSCLC
[3] = tested on: SN12C renal
[4] = tested on: UO-31 renal
[5] = tested on: TK-10 renal
[6] = tested on: ACHN renal
[7] = tested on: CAKI-1 renal
[8] = tested on: A498 renal
[9] = tested on: CCRF-CEM leukemia
[10] = tested on: MOLT-4 leukemia

Structure (SMILES)	growth [1]	growth [2]	growth [3]	growth [4]	growth [5]	growth [6]	growth [7]	growth [8]	growth [9]	growth [10]
Cn1cc2c(c1)-c1nc(Nc3ccccc3)ncc1CC2	73.6%	54.6%	64.8%	46.2%	61.9%	47.8%	48.8%	6.32% (active)	61.2%	44.6%
S=C(c1ccc2c(c1)OCO2)N1CCN(c2ccccc2Cl)CC1	97.3%	124%	110%	79.4%	105%	99%	83.8%	97%	96.1%	95.8%
COc1cccc(-c2nc3sccn3c2-c2ccnc(NCCNS(=O)(=O)c3cccc(F)c3)c2)c1	40.8%	38.5%	27.6%	6.44% (active)	51.4%	20.5%	21.3%	36.6%	16.5%	20.2%
COc1cc(/C=C/C(=O)c2c(C)nc3ccccc3c2/C=C/c2ccc(C)cc2)cc(OC)c1OC	39.7%	34.7%	15.2%	33.5%	54.3%	13.7%	28.6%	32.6%	5.31% (active)	4.36% (active)
Cc1cccc(NC(=O)CSc2nc3ccccc3[nH]2)c1	109%	93.4%	98.8%	75%	106%	97.5%	82.6%	53.4%	102%	102%
COc1cc(C(=O)/C=C/c2c(C(F)(F)F)nc3sccn23)cc(OC)c1OC	12.2%	10.6%	20.2%	-29.6% (active)	21.9%	-69.4% (active)	-16.5% (active)	61.4%	-9.49% (active)	0.936% (active)
Cc1nc2ccccc2c(/C=C/c2ccc(Cl)cc2)c1C(=O)/C=C/c1ccc(F)cc1	3.88% (active)	29.9%	-10.2% (active)	-79.4% (active)	43.3%	3.87% (active)	-10.1% (active)	-4.11% (active)	6.9% (active)	4% (active)
COc1ccc(/C=C/c2c(C(=O)/C=C/c3cccs3)c(C)nc3ccccc23)cc1	89.6%	84.8%	79.1%	56.4%	116%	82.2%	57.2%	53.3%	64.5%	60.1%
COc1ccc2c(c1)C(=O)/C(=C/c1ccc(OCC(=O)Nc3nccs3)cc1)O2	112%	32.7%	48.2%	-80.8% (active)	93.9%	49%	-78.4% (active)	99.7%	-73.8% (active)	-72.9% (active)
NC(=O)c1ccc[n+]([C@@H]2O[C@H](COP(=O)([O-])OP(=O)(O)OC[C@H]3O[C@@H](n4cnc5c(N)ncnc54)[C@H](O)[C@@H]3O)[C@@H](O)[C@H]2O)c1	137%	106%	107%	105%	120%	106%	98.3%	97.2%	95.4%	108%
Clc1cccc(Cl)c1C(Nc1nc2ccccc2s1)Nc1nc2ccccc2s1	76%	97.1%	108%	75%	114%	89.3%	108%	112%	81.7%	89.5%
Cc1c(C(=O)OC(=NC2CCCCC2)NC2CCCCC2)sc2c1c(=O)nc1c(C#N)n[nH]n12	93.6%	109%	117%	79.6%	117%	106%	101%	119%	300%	99.7%
COCCN(C(=O)c1ccc(F)cc1F)c1c(N)n(Cc2ccccc2)c(=O)[nH]c1=O	98.7%	109%	108%	83.4%	119%	103%	106%	100%	94.5%	98.1%
COCCc1ccc(OCC(O)CNC(C)C)cc1 (stereo not given)	108%	96%	109%	79.4%	110%	108%	96.4%	103%	96%	91.4%
O=C1Nc2ccc(F)cc2C12Nc1cc(Cl)ccc1S2 (stereo not given)	157%	89.2%	97.9%	80.4%	188%	99.8%	55.2%	89.2%	76.4%	74.5%
COc1cccc2c1C(=O)c1c(O)c3c(c(O)c1C2=O)CC(O)(/C(C)=N/NC(=O)CCCCC(=O)N/N=C(\C)C1(O)Cc2c(O)c4c(c(O)c2C(OC2CC(N)C(O)C(C)O2)C1)C(=O)c1c(OC)cccc1C4=O)CC3OC1CC(N)C(O)C(C)O1 (stereo not given)	-56.9% [5 µM] (active)	-16.2% [5 µM] (active)	-2.85% [5 µM] (active)	-16.9% [5 µM] (active)	-29.5% [5 µM] (active)	-33.6% [5 µM] (active)	-40% [5 µM] (active)	-84.5% [5 µM] (active)	-26.4% [5 µM] (active)	-46.8% [5 µM] (active)
CC(C)Sc1nc(NNC(N)=S)c(C#N)c(-c2ccc(F)cc2)n1	103%	96.7%	96.1%	79.7%	96.3%	94.3%	88.8%	61.7%	93.2%	95.7%
C[C@@H]1N=C(c2ccc3ccccc3n2)Nc2nc3ccccn3c2C1=O	109%	77.7%	95.6%	70.1%	142%	85.7%	82.1%	108%	115%	100%
CCc1ccccc1-n1c(-c2ccc(Cl)cc2)cc(-c2ccc(OC)cc2)c(C#N)c1=O	91.5%	96.1%	99.4%	81.5%	136%	114%	99.8%	110%	-41.4% (active)	103%
COC(=O)c1ccc(C2Nc3ccc(S(=O)(=O)Nc4ccc(C)c(C)c4)cc3C3OCCC23)cc1 (stereo not given)	93.4%	57.9%	85.3%	74.9%	90.4%	89.4%	75%	74.3%	74.2%	60.6%
Cc1ccc(Cl)cc1NC(=O)c1cc2ccccc2cc1O	-12.3% (active)	4.4% (active)	-21.8% (active)	-8.04% (active)	-1.32% (active)	-15% (active)	-16.8% (active)	-31.4% (active)	-22.3% (active)	-37.4% (active)
C=C(C)[C@@H]1CC[C@]2(C)[C@H](CC=C3[C@@H]4CC(C)(C)CC[C@]4(C(N)=O)CC[C@]32C)[C@@]1(C)CCC#N	-0.287% (active)	46.1%	-48.1% (active)	17.6%	12.7%	20.8%	18.4%	7.55% (active)	39.8%	24.1%
Cc1ccc(-n2nc3c(c(C#N)c2=O)CC(c2ccccc2Cl)C([N+](=O)[O-])=C3O)cc1 (stereo not given)	99.2%	90.2%	108%	78.4%	123%	100%	84%	85.9%	84.3%	77.1%
COc1ccc2c(c1)O/C(=C\c1cccc(OCC(=O)Nc3nc4ccccc4s3)c1)C2=O	91.8%	100%	43.7%	-61.3% (active)	132%	98.2%	-88.3% (active)	110%	-61.4% (active)	18.4%
COc1ccc(N=Nc2ccc(O)c(=O)cc2)cc1	19.7%	4.69% (active)	6.7% (active)	1.08% (active)	44.3%	4.83% (active)	11.1%	82.4%	15.8%	-18.4% (active)
COc1cc(C(=O)c2cc(C)c3[nH]c4ccc(Cl)cc4c3c2C)cc(OC)c1OC	57.6%	50.2%	17.5%	24.6%	87.5%	24.2%	21%	-9.44% (active)	17.2%	20.7%
